Measurements from PubChem BioAssay AID1159580 (chemical genetic matrix, 2015).
Hit rate of the full screen: of about 5,500 compounds, about 2,000 (36%) were called active. Inconclusive results (about 18%) are left out. Cut-off read from the data, not from the text of the source: active = normalized growth mostly below about 0.91 (no sharp cut-off); inconclusive = no clear call, values can overlap the other calls; inactive = mostly above about 0.92. The list shows a part of the results.

Assay: chemical genetic growth profiling, strain panel (AID 1159580);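 note: tested at 20 µM; growth read once vehicle control cultures reached saturation at 30 °C; 1 = growth at the plate median or of vehicle wells; lower values mean less growth of the strain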
Conditions: growth OD

Measured: normalized growth

COc1ccc2c(=O)cc(-c3ccccc3OC)oc2c1
inactive: S. cerevisiae deletion strains, locus YBR229C, strain ROT2, active compounds read low 0.97 | S. cerevisiae deletion strains, locus YCL029C, strain bik1, active compounds read low 0.946 | S. cerevisiae deletion strains, locus YDL035C, strain GPR1, active compounds read low 0.865 | S. cerevisiae deletion strains, locus YDL074C, strain BRE1, active compounds read low 0.81 | S. cerevisiae deletion strains, locus YDL101C, strain DUN1, active compounds read low 0.933 | S. cerevisiae deletion strains, locus YDL185W, strain tfp1, active compounds read low 0.948 | S. cerevisiae deletion strains, locus YDR162C, strain NBP2, active compounds read low 0.843 | S. cerevisiae deletion strains, locus YDR388W, active compounds read low 0.934 | S. cerevisiae deletion strains, locus YER110C, active compounds read low 0.939 | S. cerevisiae deletion strains, locus YGL078C, strain dbp3, active compounds read low 0.934 | S. cerevisiae deletion strains, locus YHR079C, strain IRE1 (second series), active compounds read low 0.941 | S. cerevisiae deletion strains, locus YHR094C, strain hxt1, active compounds read low 0.961 | S. cerevisiae deletion strains, locus YIL073C, strain SPO22, active compounds read low 0.806 | S. cerevisiae deletion strains, locus YIL125W, strain kgd1, active compounds read low 0.938 | S. cerevisiae deletion strains, locus YJL134W, strain LCB3, active compounds read low 0.985 | S. cerevisiae deletion strains, locus YJL168C, strain set2, active compounds read low 0.941 | S. cerevisiae deletion strains, locus YJL187C, strain SWE1 (second series), active compounds read low 0.918 | S. cerevisiae deletion strains, locus YKL009W, strain mrt4, active compounds read low 0.947 | S. cerevisiae deletion strains, locus YKL068W, active compounds read low 0.963 | S. cerevisiae deletion strains, locus YKL085W, strain MDH1 (second series), active compounds read low 0.97 | S. cerevisiae deletion strains, locus YKL085W, strain MDH1, active compounds read low 0.97 | S. cerevisiae deletion strains, locus YLR058C, strain SHM2, active compounds read low 0.949 | S. cerevisiae deletion strains, locus YLR102C, strain apc9, active compounds read low 0.95 | S. cerevisiae deletion strains, locus YLR262C, strain YPT6, active compounds read low 0.65 | S. cerevisiae deletion strains, locus YML016C, strain PPZ1, active compounds read low 0.974 | S. cerevisiae deletion strains, locus YML124C, strain tub3, active compounds read low 0.94 | S. cerevisiae deletion strains, locus YMR078C, strain ctf18, active compounds read low 0.916 | S. cerevisiae deletion strains, locus YNL067W, strain RPL9B, active compounds read low 0.923 | S. cerevisiae deletion strains, locus YNL250W, strain rad50, active compounds read low 0.984 | S. cerevisiae deletion strains, locus YNL271C, strain bni1, active compounds read low 0.939 | S. cerevisiae deletion strains, locus YNL298W, strain CLA4, active compounds read low 0.912 | S. cerevisiae deletion strains, locus YNL322C, strain KRE1, active compounds read low 0.969 | S. cerevisiae deletion strains, locus YOL012C, strain htz1 0.811 | S. cerevisiae deletion strains, locus YOR061W, strain CKA2, active compounds read low 0.976 | S. cerevisiae deletion strains, locus YOR069W, strain VPS5, active compounds read low 0.957 | S. cerevisiae deletion strains, locus YOR136W, strain idh2, active compounds read low 0.931 | S. cerevisiae deletion strains, locus YOR316C, strain cot1, active compounds read low 0.958 | S. cerevisiae deletion strains, locus YPR119W, strain clb2, active compounds read low 0.941 | S. cerevisiae deletion strains, locus YPR141C, strain kar3, active compounds read low 0.96
active: S. cerevisiae deletion strains, locus YAL013W, strain DEP1, active compounds read low 0.743 | S. cerevisiae deletion strains, locus YBR021W, strain FUR4, active compounds read low 0.797 | S. cerevisiae deletion strains, locus YDL192W, strain arf1, active compounds read low 0.763 | S. cerevisiae deletion strains, locus YDR101C, strain arx1, active compounds read low 0.883 | S. cerevisiae deletion strains, locus YDR318W, strain mcm21, active compounds read low 0.866 | S. cerevisiae deletion strains, locus YDR502C, strain sam2, active compounds read low 0.85 | S. cerevisiae deletion strains, locus YER155C, strain BEM2, active compounds read low 0.869 | S. cerevisiae deletion strains, locus YGL086W, strain mad1, active compounds read low 0.833 | S. cerevisiae deletion strains, locus YGL248W, strain PDE1, active compounds read low 0.825 | S. cerevisiae deletion strains, locus YGR078C, strain PAC10, active compounds read low 0.509 | S. cerevisiae deletion strains, locus YGR135W, strain pre9, active compounds read low 0.812 | S. cerevisiae deletion strains, locus YGR252W, strain gcn5, active compounds read low 0.716 | S. cerevisiae deletion strains, locus YHR030C, strain SLT2, active compounds read low 0.539 | S. cerevisiae deletion strains, locus YHR129C, strain ARP1, active compounds read low 0.849 | S. cerevisiae deletion strains, locus YHR200W, strain rpn10, active compounds read low 0.895 | S. cerevisiae deletion strains, locus YIL066C, strain RNR3, active compounds read low 0.819 | S. cerevisiae deletion strains, locus YIR030C, strain dcg1, active compounds read low 0.905 | S. cerevisiae deletion strains, locus YJL095W, strain BCK1, active compounds read low 0.437 | S. cerevisiae deletion strains, locus YJR043C, strain POL32, active compounds read low 0.778 | S. cerevisiae deletion strains, locus YKR001C, strain vps1, active compounds read low 0.709 | S. cerevisiae deletion strains, locus YLR039C, strain RIC1, active compounds read low 0.642 | S. cerevisiae deletion strains, locus YLR268W, strain sec22, active compounds read low 0.767 | S. cerevisiae deletion strains, locus YLR330W, strain CHS5, active compounds read low 0.629 | S. cerevisiae deletion strains, locus YLR342W, strain FKS1 (second series), active compounds read low 0.716 | S. cerevisiae deletion strains, locus YLR371W, strain rom2, active compounds read low 0.728 | S. cerevisiae deletion strains, locus YLR418C, strain cdc73, active compounds read low 0.468 | S. cerevisiae deletion strains, locus YML032C, strain rad52, active compounds read low 0.879 | S. cerevisiae deletion strains, locus YMR223W, strain ubp8, active compounds read low 0.831 | S. cerevisiae deletion strains, locus YMR307W, strain GAS1, active compounds read low 0.49 | S. cerevisiae deletion strains, locus YNL128W, strain TEP1, active compounds read low 0.708 | S. cerevisiae deletion strains, locus YNL233W, strain BNI4, active compounds read low 0.632 | S. cerevisiae deletion strains, locus YNL307C, strain MCK1, active compounds read low 0.526 | S. cerevisiae deletion strains, locus YNR052C, strain pop2, active compounds read low 0.914 | S. cerevisiae deletion strains, locus YOL006C, strain TOP1, active compounds read low 0.484 | S. cerevisiae deletion strains, locus YOL147C, strain pex11, active compounds read low 0.874 | S. cerevisiae deletion strains, locus YOR144C, strain elg1, active compounds read low 0.916 | S. cerevisiae deletion strains, locus YOR184W, strain ser1, active compounds read low 0.671 | S. cerevisiae deletion strains, locus YPL241C, strain CIN2, active compounds read low 0.918 | S. cerevisiae deletion strains, locus YPR163C, strain tif3, active compounds read low 0.748 | S. cerevisiae deletion strains, locus YPR167C, strain met16, active compounds read low 0.902 | S. cerevisiae deletion strains, strain wtn01, active compounds read low 0.802 | S. cerevisiae strains, strain wild type, active compounds read low 0.589
